Assay [1] can be described thus: ATG_TGFb_CIS: Attagene CIS-FACTORIAL HepG2 Assay for human Transforming Growth Factor (TGF) (AID 2282967). The following applies: HepG2 Attagene CIS TGFb reporter, mRNA transcription; actives raise or lower the signal. A digest of the protocol: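 HepG2 cells transiently transfected with cis-promoter-driven multiple reporter units measure endogenous TF activity; reporter mRNA quantified at 24 h by RT-PCR, FAM labeling, HpaI digestion and capillary electrophoresis. Bidirectional fit vs DMSO.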

The target of assay [2] is X-box-binding protein 1 (Homo sapiens) (UniProt P17861). Kind of assay: ATG_Xbp1_CIS: Attagene CIS-FACTORIAL HepG2 Assay for human X-box Binding Protein 1 (XBP1) (AID 2282972). The following applies: HepG2 XBP1 cis-element reporter, Attagene multiplex; actives raise or lower the signal. A digest of the protocol: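 After a 24-hour chemical exposure of HepG2 cells carrying cis-regulated reporters, reporter mRNA levels are assessed. Quantification uses RT-PCR, 6-FAM labelling and capillary electrophoresis. Gain- or loss-of-signal is fitted against DMSO.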
Chain of X-box-binding protein 1 (Homo sapiens) (P17861 whole entry, looked up): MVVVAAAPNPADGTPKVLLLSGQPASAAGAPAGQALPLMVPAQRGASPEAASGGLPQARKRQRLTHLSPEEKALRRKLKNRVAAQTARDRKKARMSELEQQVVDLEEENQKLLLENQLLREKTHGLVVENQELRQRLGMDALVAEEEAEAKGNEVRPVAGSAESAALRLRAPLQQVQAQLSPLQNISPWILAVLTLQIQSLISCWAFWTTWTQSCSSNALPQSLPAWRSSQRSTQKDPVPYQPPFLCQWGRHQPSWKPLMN

Assay [3] in a line: ATG_M_19_TRANS: Attagene TRANS-FACTORIAL HepG2 Assay for M19 Transcription Factor (Internal Marker) (AID 2282974; active = hit-call score of the fitted dose curve at least 0.9, where 1 is the maximum). Particulars: HepG2 Attagene TRANS-FACTORIAL M19 internal marker reporter. The procedure, abridged:
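Using RT-PCR and capillary electrophoresis, reporter mRNA from transiently transfected human HepG2 cells was quantified following 24 h exposure; activity was fitted in the positive direction against DMSO.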

A short description of assay [4]: ATG_GAL4_TRANS: Attagene TRANS-FACTORIAL HepG2 Assay for GAL4 (Internal Marker) (AID 2282976; active = hit-call score of the fitted dose curve at least 0.9, where 1 is the maximum). The following applies: HepG2 Attagene TRANS GAL4 internal marker reporter. A digest of the protocol:
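Liver HepG2 line bearing multiplexed GAL4-UAS reporter constructs; 24 h chemical treatment. Transcripts were quantified as fluorescent fragments on capillary electrophoresis after RT-PCR and HpaI cut, with activity fitted upward from DMSO.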

A short description of assay [5]: ATG_VDRE_CIS: Attagene CIS-FACTORIAL HepG2 Assay for human Vitamin D Receptor Element (VDRE) (AID 2282968). Particulars: HepG2 VDRE cis-reporter transcription, actives raise or lower the signal. The procedure, abridged: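 HepG2 cells transiently transfected with cis-element reporter units, dosed 24 h; reporter mRNA measured by RT-PCR, 6-FAM labeling, HpaI digestion and capillary electrophoresis. Activity fitted bidirectionally against DMSO baseline.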

Assay [6] addresses Estrogen receptor (Homo sapiens) (UniProt P03372). The experiment in a line: ATG_ERa_TRANS: Attagene TRANS-FACTORIAL HepG2 Assay for human Estrogen Receptor alpha (ERa) (AID 2282970; active = hit-call score of the fitted dose curve at least 0.9, where 1 is the maximum). Particulars: HepG2 Attagene TRANS ERa GAL4 reporter, mRNA. The procedure, abridged:
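Multiplexed cell-based reporter format in HepG2: chimeric ERa-Gal4 protein drives GAL4-UAS reporter transcription. Fluorescent reporter mRNA quantified by capillary electrophoresis 24 hours after dosing; endpoint fitted as signal gain against DMSO.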

The target in assay [7] is Estrogen-related receptor gamma (Homo sapiens) (UniProt P62508). Kind of assay: ATG_ERRg_TRANS: Attagene TRANS-FACTORIAL HepG2 Assay for human Estrogen-Related Receptor gamma (ERRg) (AID 2282977; active = hit-call score of the fitted dose curve at least 0.9, where 1 is the maximum;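 also: hits increase reporter signal over DMSO so potencies reflect activators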). The following applies: HepG2 Attagene TRANS reporter, ERRg transactivation. The procedure, abridged:
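HepG2 cells transiently transfected with multiplexed GAL4-UAS reporter units and chimeric NR-Gal4 constructs were exposed to test chemicals for 24 h. Reporter mRNA was measured by RT-PCR, 6-FAM primer extension, HpaI digestion and capillary electrophoresis; gain-of-signal versus DMSO.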

The target of assay [8] is Nuclear receptor subfamily 1 group I member 3 (Homo sapiens) (UniProt Q14994). The experiment in a line: ATG_CAR_TRANS: Attagene TRANS-FACTORIAL HepG2 Assay for human Constitutive Androstane Receptor (CAR) (AID 2282969; active = hit-call score of the fitted dose curve at least 0.9, where 1 is the maximum;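 also: activators raise reporter mRNA above DMSO so AC50 marks induction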). Particulars: HepG2 Attagene TRANS-FACTORIAL CAR reporter. A digest of the protocol: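 HepG2 cells transiently transfected with multiplexed GAL4-UAS reporter units expressing chimeric NR-Gal4 proteins; compound exposure 24 h. Reporter mRNA measured by RT-PCR, 6-FAM labelling, HpaI digestion and capillary electrophoresis; gain-of-signal fitted against DMSO baseline.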
Chain of Nuclear receptor subfamily 1 group I member 3 (Homo sapiens) (Q14994 whole entry, looked up, the tested form may be a part): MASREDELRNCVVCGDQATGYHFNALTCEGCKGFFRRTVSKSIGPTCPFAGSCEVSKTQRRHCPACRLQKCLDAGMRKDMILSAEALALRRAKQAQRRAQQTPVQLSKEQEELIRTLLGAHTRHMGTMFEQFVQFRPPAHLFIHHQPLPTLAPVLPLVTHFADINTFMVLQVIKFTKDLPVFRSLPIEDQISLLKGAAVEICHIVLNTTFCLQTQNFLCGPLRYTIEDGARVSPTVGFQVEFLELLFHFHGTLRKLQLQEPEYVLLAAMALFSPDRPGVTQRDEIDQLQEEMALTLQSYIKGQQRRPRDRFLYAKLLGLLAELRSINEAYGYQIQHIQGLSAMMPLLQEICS

Assay [9] has as its target Steroid hormone receptor ERR1 (Homo sapiens) (UniProt P11474). Kind of assay: ATG_ERRa_TRANS: Attagene TRANS-FACTORIAL HepG2 Assay for human Estrogen-Related Receptor alpha (ERRa) (AID 2282971; active = hit-call score of the fitted dose curve at least 0.9, where 1 is the maximum). The following applies: HepG2 Attagene TRANS reporter, ERRa transactivation. A digest of the protocol: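 Signal gain relative to DMSO for an ERRa-Gal4 chimeric receptor, read as reporter mRNA by RT-PCR/capillary electrophoresis. Human HepG2 liver cells, transient multiplex reporter transfection, 24 h chemical exposure.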

Inconclusive results are not listed. Activity calls are given as the source filed them. The calls were made as follows, unless noted: active = hit-call score of the fitted dose curve at least 0.9, where 1 is the maximum; inactive = score below 0.9.

Usually AC50 stands for the concentration giving half of the maximal activity seen.

Chain of Estrogen receptor (Homo sapiens) (P03372 whole entry, looked up, the tested form may be a part): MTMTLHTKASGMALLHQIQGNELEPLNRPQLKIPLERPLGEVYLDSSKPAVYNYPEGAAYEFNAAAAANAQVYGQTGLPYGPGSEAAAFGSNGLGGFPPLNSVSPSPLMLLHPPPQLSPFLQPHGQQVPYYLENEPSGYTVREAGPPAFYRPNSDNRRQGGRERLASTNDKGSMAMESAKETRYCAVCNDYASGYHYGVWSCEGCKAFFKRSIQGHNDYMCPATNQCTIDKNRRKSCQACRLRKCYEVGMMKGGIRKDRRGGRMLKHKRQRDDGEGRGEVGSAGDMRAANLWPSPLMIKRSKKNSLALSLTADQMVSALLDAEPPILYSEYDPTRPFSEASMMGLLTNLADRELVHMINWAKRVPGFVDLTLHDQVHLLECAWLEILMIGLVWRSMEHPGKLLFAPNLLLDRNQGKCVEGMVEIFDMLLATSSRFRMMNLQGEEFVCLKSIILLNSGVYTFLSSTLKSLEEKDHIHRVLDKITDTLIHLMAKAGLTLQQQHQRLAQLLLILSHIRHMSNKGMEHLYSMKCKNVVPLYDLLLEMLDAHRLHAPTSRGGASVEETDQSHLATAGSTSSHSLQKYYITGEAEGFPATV
Chain of Estrogen-related receptor gamma (Homo sapiens) (P62508 whole entry, looked up, the tested form may be a part): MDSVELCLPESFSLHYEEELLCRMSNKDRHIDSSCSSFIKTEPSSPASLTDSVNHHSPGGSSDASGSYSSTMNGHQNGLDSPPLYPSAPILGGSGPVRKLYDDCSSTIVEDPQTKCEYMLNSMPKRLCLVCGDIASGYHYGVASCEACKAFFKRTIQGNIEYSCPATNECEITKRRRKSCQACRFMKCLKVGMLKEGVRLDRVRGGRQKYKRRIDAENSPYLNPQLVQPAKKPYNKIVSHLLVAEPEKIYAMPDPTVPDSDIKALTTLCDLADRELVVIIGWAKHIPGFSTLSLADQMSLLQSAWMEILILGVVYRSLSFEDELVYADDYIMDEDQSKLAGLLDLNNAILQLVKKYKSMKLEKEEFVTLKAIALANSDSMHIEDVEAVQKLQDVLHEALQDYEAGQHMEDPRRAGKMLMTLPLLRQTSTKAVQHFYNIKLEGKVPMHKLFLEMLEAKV
Chain of Steroid hormone receptor ERR1 (Homo sapiens) (P11474 whole entry, looked up, the tested form may be a part): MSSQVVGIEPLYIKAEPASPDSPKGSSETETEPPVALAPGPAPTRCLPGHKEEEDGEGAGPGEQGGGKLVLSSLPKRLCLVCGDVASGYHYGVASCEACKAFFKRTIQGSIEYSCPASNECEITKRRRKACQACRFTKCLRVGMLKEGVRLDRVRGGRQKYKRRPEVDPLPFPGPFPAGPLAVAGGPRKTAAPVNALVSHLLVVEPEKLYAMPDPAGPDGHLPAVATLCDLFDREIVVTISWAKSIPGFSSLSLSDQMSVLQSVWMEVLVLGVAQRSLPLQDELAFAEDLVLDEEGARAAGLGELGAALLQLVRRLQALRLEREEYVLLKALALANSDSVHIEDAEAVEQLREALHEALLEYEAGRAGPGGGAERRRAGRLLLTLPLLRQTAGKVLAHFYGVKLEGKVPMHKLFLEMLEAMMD

For `C=CC(C)(O)CCC=C(C)CCC=C(C)C` (stereo unspecified), the AC50 is 187 µM (active) in assay [1] and 120 µM (active) in [2].

In the case of `CC1(C)[C@@H]2CC[C@@]1(C)[C@H](O)C2`, the result in assay [1], in assay [2], in assay [3] and in assay [4] was inactive.

Consider `CC(=O)O[C@]1(C(C)=O)CC[C@H]2[C@@H]3C[C@H](C)C4=CC(=O)CC[C@]4(C)[C@H]3CC[C@@]21C`, for which the outcome in assay [1], in assay [6], in [2] and in assay [4] was inactive. For the same molecule, the half-maximal activity concentration (AC50) in assay [5] was 17.1 µM (active).

Take `N#Cc1nc(Cl)c(Cl)c(Cl)c1Cl`: the molecule was called inactive in [1] and in [7]. For the same molecule, the AC50 in [5] is 4.14 µM (active); in [2] it was 5.85 µM (active).

With `CC(C)OP(=O)(CP(=O)(OC(C)C)OC(C)C)OC(C)C`, the molecule was classed as inactive in assay [1], in assay [5], in assay [6], in assay [2] and in [4].

As for `CC(C)Oc1ccccc1O`, the molecule was classed as inactive in assay [1], in [8], in assay [6], in assay [2] and in assay [4].

Regarding `COc1cc2ncnc(Nc3cccc(Cl)c3)c2cc1OC`, the outcome in assay [1], in assay [6] and in [4] was inactive. The values for the AC50 in [5] and in [2] were 12.7 µM (active) and 8.13 µM (active), respectively.

Regarding `O=C(O)c1ccc([N+](=O)[O-])cc1`, the molecule was called inactive in [1], in assay [5], in assay [2] and in assay [4].

In the case of `C=CC(=O)OCCn1c(=O)n(CCOC(=O)C=C)c(=O)n(CCOC(=O)C=C)c1=O`, the AC50 in assay [5] was 4.16 µM (active); in assay [2] it was 8.6 µM (active). The result in [9], in assay [4] and in assay [7] was inactive.

`COc1ccc(OC)c(OC)c1`: the molecule was called inactive in assay [1], in assay [5], in assay [8], in [6], in [2] and in [4].

In the case of `COc1cc(C)cc(O)c1`, the molecule was called inactive in [1], in assay [8], in assay [2], in [3] and in assay [4].

Regarding `Fc1c(F)c(F)c(Br)c(F)c1F`, the result in assay [1], in assay [5], in assay [8], in assay [2] and in assay [3] was inactive.

Take `CC(C)CCCCCCCOC(=O)c1ccc(C(=O)OCCCCCCCC(C)C)c(C(=O)OCCCCCCCC(C)C)c1`: the call in assay [1], in assay [5], in assay [8], in assay [2] and in assay [3] was inactive.

For the molecule `CCCCCC=CCC(=O)OC`, the result in assay [1], in assay [5], in [2], in assay [3] and in [4] was inactive.

`O=P(c1ccccc1)(c1ccccc1)c1ccccc1`: the outcome in assay [1], in assay [8], in assay [6] and in assay [2] was inactive. Besides, in [5], the AC50 is 13.1 µM (active).

Take `C=C(C)C(=O)OCCOC(=O)CC(C)=O`: the molecule was called inactive in assay [1], in [5], in assay [2], in assay [3] and in assay [4].

On to `NCCCCCCN`, for which the call in assay [1], in [5], in [9], in assay [2], in [3] and in assay [4] was inactive. The molecule was called inactive in assay [7].

Consider `O=Nc1ccc(Nc2ccccc2)cc1`, for which the molecule was called inactive in [1], in assay [2], in assay [3] and in assay [7]. The concentration at half-maximal activity (AC50) in assay [5] is 30.3 µM (active); in assay [8], 26.7 µM (active); in [6], 34.9 µM (active).

In the case of `O=C(O)c1cccc([N+](=O)[O-])c1`, the call in assay [2] and in assay [4] was inactive.

For `C=C[C@@H](C)CCC=C(C)C`, the call in [1], in assay [5], in [2] and in assay [4] was inactive.

In the case of `CCCCOCCOCCSC#N`, the call in [1], in assay [5], in [8], in assay [2], in assay [3] and in assay [4] was inactive.

Turning to `CN(C)C(=N)N=C(N)N`, the call in assay [1], in assay [8], in assay [2], in assay [3] and in assay [4] was inactive.

Regarding `Nc1cc([N+](=O)[O-])ccc1O`, the outcome in [1], in [5], in assay [8], in assay [9], in assay [2] and in assay [3] was inactive. Further, the call in assay [4] and in assay [7] was inactive.

For the molecule `COC(C)CCO` (stereo unspecified), the call in assay [1], in assay [8] and in assay [2] was inactive. Moreover, the half-maximal activity concentration (AC50) in [5] was 65.3 µM (active).

As for `CC(C)=CCCC(C)=CCCC(C)=CCO`, the molecule was classed as inactive in [1], in [5], in [8], in [2] and in [3].

On to `CC1CCC(C(C)CS)CC1S` (stereo unspecified), for which the outcome in [5], in [9], in assay [2], in assay [3] and in assay [4] was inactive.

Consider `CCCCOCCOCCOCCOCCO`, for which the call in [1], in assay [5], in assay [2] and in [4] was inactive.

As to `CC(=O)OCC=Cc1ccccc1`, the outcome in assay [1], in [5], in assay [8], in assay [9], in assay [2] and in [3] was inactive. In addition, the result in assay [4] and in assay [7] was inactive.

Take `CCCCCCCCC=O`: the outcome in assay [1], in assay [5], in [9], in assay [2], in assay [4] and in assay [7] was inactive.

Values taken from PubChem BioAssay (EPA / NIEHS).
